We go through 85 compounds from PubChem BioAssay AID799 (SRMLSC, 2007).

The structures appear in SMILES notation. Among all 140,000 compounds or so, about 840 (0.6%) were called active.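 How the source made its calls: active means viability gain under doxorubicin at or above a set limit, the compound median plus 3 SD (cut at about 4.7% in these data); inactive means the rest.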 The list comes from a sample in which actives are over-represented; it also holds similar structures and randomly drawn compounds.

This test can be described thus: H69AR viability gain despite doxorubicin, primary screen, MRP-1 activator project, H69AR cells, CellTiter-Glo (AID 799).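 Further: MRP-1 overexpressing cells given doxorubicin 25 µM after compound pretreatment; 18-22 h compound pretreatment then 72 h with doxorubicin before readout; 0% = doxorubicin-only wells and 100% = vehicle-treated cells without doxorubicin.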 Conditions: viability rescue, at 10 µM, hits give high values.
On to `Cc1ccsc1C(=O)N/N=C/c1ccc([N+](=O)[O-])cc1`, for which the viability increase is 0.85% (inactive).
To `COc1ccc(-c2csc(NC(=O)CCCc3cccs3)n2)cc1` belongs 3.87% (inactive).
As for `O=C(NCCNc1ccc([N+](=O)[O-])cc1)c1cccc2c(Br)cccc12`, the viability increase was 1.47% (inactive).
To `O=C(N/N=C\c1ccc(-c2ccc(Cl)c(Cl)c2)o1)C(=O)N1CCCC1` belongs 1.06% (inactive); to `CN(C)S(=O)(=O)c1ccc(N2CCCC2=O)c([N+](=O)[O-])c1`, -1.68% (inactive); to `O=C(CSCc1ccc(Cl)cc1)N1CCCCC1`, 0.74% (inactive).
`CC(=O)Cc1nsc(NC(=O)c2ccc(COc3ccc(C)cc3)o2)n1`: the viability increase was -0.06% (inactive).
As for `COc1ccc(-n2ncc3c(N4CCCc5ccccc54)ncnc32)cc1`, the viability increase was 10.8% (active).
On to `CCn1cc(/C=C2/SC(=S)NC2=O)c(C)n1`, for which the viability increase is -3.74% (inactive).
As to `C=CCNC(=O)c1ccccc1NC(=O)c1ccc(Cl)c(S(=O)(=O)Nc2cccc(C)c2C)c1`, the viability increase is 5.97% (active).
As to `O=C(Nc1ccn(Cc2ccccc2F)n1)c1ccc(COc2ccc(Cl)cc2Cl)o1`, the viability increase was 10.6% (active).
Consider `CCn1nc(C)c(NC(=O)/C=C/c2ccc(OC)c(COc3ccc(Br)cc3)c2)c1C`, for which the viability increase was 3.69% (inactive).
To `Cc1noc(/C=C/N(C)C)c1S(=O)(=O)N1CCCC(C(=O)NCc2ccco2)C1` (stereo not given) belongs 8.37% (active); to `COc1ccc(NC(=O)CCN2CCCC2)c(OC)c1`, 1.66% (inactive).
The value for `CCOc1ccc(Oc2nc(C)cc(OC)n2)nn1` was 0.08% (inactive); that for `Cn1c(=O)c(Sc2ccc(Cl)cc2)c(O)c2ccccc21` was -2.5% (inactive).
Consider `COc1ccc(N2CCN(Cc3cc(=O)oc4ccc5ccccc5c34)CC2)cc1`, for which the viability increase is -1.38% (inactive).
As for `Cc1cc(C(=O)OCC(=O)c2c(N)n(C)c(=O)n(C)c2=O)c(C)o1`, the viability increase is -2.26% (inactive).
Consider `COc1ccccc1C(=O)Nc1ccc(OCc2nnc3c4ccccc4c(C)nn23)cc1`, for which the viability increase is 0.29% (inactive).
As for `O=C(Cn1nnc(-c2ccccc2)n1)N/N=C/c1ccc(-c2ccc(Cl)cc2)o1`, the viability increase was -1.7% (inactive).
Consider `C/C(=N\NS(=O)(=O)c1ccc(Cl)cc1)c1ccc(NC(=O)c2ccco2)cc1`, for which the viability increase was -2.49% (inactive).
As to `Cc1cc(C(=O)OCC(=O)Nc2ccc(F)c(F)c2)c(C)o1`, the viability increase is 7.91% (active).
With `O=C(/C=C/c1ccccc1)Nc1nnc(SCC(=O)c2ccc3ccccc3c2)s1`, the viability increase is -5.32% (inactive).
Turning to `Cc1ccc(-c2c(C)n([O-])c3c([n+]2=O)CCC3)cc1`, the viability increase is -0.22% (inactive).
Consider `Cc1cccnc1NC(=O)CSc1nnc(COc2ccc(C(C)C)cc2)n1C`, for which the viability increase is 0.08% (inactive).
The value for `CC(C)(C)NC(=O)C(=O)NCc1ccncc1` was -2.66% (inactive).
As for `Cn1nnc(NC(=O)CSc2ncn[nH]2)n1`, the viability increase is -0.73% (inactive).
To `CCOC(=O)NC(=O)CSc1nnc(SCCC(=O)O)s1` belongs 1.73% (inactive); to `CN1/C(=C\C(=O)c2oc3ccccc3c2N)C(C)(C)c2ccccc21`, 5.19% (active); to `CCOC(=O)C(NC(=O)CC(C)C)(Nc1sc2c(c1C(N)=O)CCCC2)C(F)(F)F` (stereo not given), -2.1% (inactive).
Turning to `O=C(COc1ccc2oc3c(c2c1)CCCC3)Nc1ccccn1`, the viability increase is 5.27% (active).
On to `CCn1c(NC(=O)c2nn(C)cc2Br)nc2ccccc21`, for which the viability increase was -2.46% (inactive).
Regarding `COc1ccc(C)cc1NC(=O)CSc1ccc(Cl)cc1`, the viability increase is -1.28% (inactive).
`Cc1[nH]c2ccccc2c1/C=N\NC(=O)Cn1nnc(-c2ccccc2)n1`: the viability increase was 3.22% (inactive).
To `CC(C)(C)NC(=O)COC(=O)c1cc(Br)ccc1Cl` belongs 1.61% (inactive).
To `COc1cc2c(cc1NC(=O)COC(=O)/C=C/c1ccccc1)oc1ccccc12` belongs -4.74% (inactive); to `Cc1cccc2cc(CN(Cc3cccs3)C(=S)NCc3ccco3)c(=O)[nH]c12`, 5.98% (active).
In the case of `CCc1ccc(NC2Nc3cc(C)nn3S2)cc1` (stereo not given), the viability increase was 1.66% (inactive).
In the case of `Cc1ccc(S(=O)(=O)N(Cc2ccc(Cl)cc2)c2ccccc2C(=O)NCc2cccnc2)cc1`, the viability increase is -2.38% (inactive).
The value for `Cc1cc(C)c(NC(=S)N2CCCC2C(=O)O)c(C)c1` (stereo not given) was 0.6% (inactive); that for `C/C(=N\NC(=S)NCc1ccccc1)c1ccc(Cl)cc1` was -2.64% (inactive).
On to `COc1ccc(C2CC(c3cccs3)=NN2C(=O)COC(=O)c2cc3ccccc3cc2O)cc1OC` (stereo not given), for which the viability increase was -0.45% (inactive).
The value for `O=C(Cc1ccccc1)Nc1cccc(C(=O)N/N=C/c2ccco2)c1` was -0.32% (inactive).
The value for `FC(F)(F)c1cc(-c2ccco2)nc(NCc2ccc(Cl)cc2)n1` was -0.53% (inactive); that for `O=C(COC(=O)Cc1ccc(F)cc1)Nc1cc(S(=O)(=O)N2CCOCC2)ccc1N1CCCC1` was 0.15% (inactive); that for `CCCc1c(C)nc2c(Br)cccc2c1Cl` was 0.38% (inactive).
`Cc1c(Cl)cccc1NC(=O)CC1SC(=NCC2CCCO2)NC1=O` (stereo not given): the viability increase is 2.61% (inactive).
To `O=C(CSCc1ccc(Cl)cc1)N1CCN(Cc2ccc3c(c2)OCO3)CC1` belongs 5.45% (active); to `N=c1n(CCc2ccccc2)c2ccccc2n1Cc1ccccc1F`, -4.33% (inactive); to `COc1ccc(/C=C/C(=O)Nc2ccc3c(c2)OCCO3)cc1OC`, -2.17% (inactive).
For `COC(C(=O)NCc1ccccc1C)c1ccccc1` (stereo not given), the viability increase is -0.37% (inactive).
As for `COc1ccc([N+](=O)[O-])cc1NC(=O)COC(=O)/C=C/c1ccco1`, the viability increase is 7.08% (active).
On to `Cc1ccc(CN2C(=O)N/C(=C/c3cc(C)n(-c4ccccn4)c3C)C2=O)cc1`, for which the viability increase was 2.22% (inactive).
Turning to `COc1cccc(/C=N/Nc2ncc(C(F)(F)F)cc2Cl)c1O`, the viability increase is -4.98% (inactive).
As to `CN(Cc1cccs1)C(=O)Cc1c[nH]c2ccccc12`, the viability increase was -2.21% (inactive).
As for `O=C(N/N=C/c1ccc(Br)o1)c1cncc(Br)c1`, the viability increase was -1.78% (inactive).
To `Cc1ccc(Oc2cc(NC(=O)CCCn3nc(C)c([N+](=O)[O-])c3C)cc([N+](=O)[O-])c2)cc1` belongs -2.6% (inactive); to `CSCCC(NC(=O)c1cc([N+](=O)[O-])cc([N+](=O)[O-])c1)c1nc2ccccc2[nH]1` (stereo not given), -3.92% (inactive).
The value for `CC(C)c1nnc(NC(=O)C2CCCN2S(=O)(=O)c2ccc(Cl)cc2)s1` (stereo not given) was -0.99% (inactive).
Turning to `Cn1cc(C(=O)NCc2ccccc2F)cn1`, the viability increase was -0.72% (inactive).
The value for `CCN(C(=O)COC(=O)c1c(NC(C)=O)sc(C)c1C)C1CCS(=O)(=O)C1` (stereo not given) was -2.05% (inactive); that for `Cc1cccc(C)c1NC(=O)CSc1ccc([N+](=O)[O-])cn1` was -2.01% (inactive); that for `CCOc1ccc(Br)cc1CSC(=N)N` was 0.81% (inactive).
To `COc1cccc(/C=N\NC(=O)C2=NNC(=O)C2C)c1O` (stereo not given) belongs 8.24% (active); to `CCCN(CC1COc2ccccc2O1)C(=S)Nc1ccc(C)cc1` (stereo not given), -0.89% (inactive); to `COc1ccc(CC(=O)N2N=C(C)CC2(O)C(F)(F)F)cc1` (stereo not given), -0.45% (inactive).
`CCC1(C)Cc2c(sc3nnn(CC(=O)Nc4ccc(Cl)cc4)c(=O)c23)CO1` (stereo not given): the viability increase is 9.27% (active).
`O=C(NCc1cccs1)C(=O)NCC1OCCCN1S(=O)(=O)c1ccc(F)cc1` (stereo not given): the viability increase is -1.49% (inactive).
As for `COc1ccc([N+](=O)[O-])cc1NC(=O)CCc1ccccc1`, the viability increase is -1.62% (inactive).
For the compound `CCC1CCCCN1C(=S)Nc1ccc(SC(F)F)cc1` (stereo not given), the viability increase was 1.82% (inactive).
For the compound `Cc1cccc2cc(CN(C(=O)c3cccs3)c3ccccc3)c(=O)[nH]c12`, the viability increase is -0.07% (inactive).
As for `CCc1nnc(NC(=O)CCC(=O)O)s1`, the viability increase is 0.72% (inactive).
In the case of `COc1nc(NCc2ccc(Cl)cc2)nc(OC)n1`, the viability increase was 5.12% (active).
Turning to `COC(=O)CN1C(=S)N(c2ccccc2)C(=O)C1CC(=O)Nc1ccc(Cl)cc1` (stereo not given), the viability increase was -1.37% (inactive).
As for `Cc1ccc(C(=O)Cc2nnc(C)s2)cc1`, the viability increase is -2.89% (inactive).
With `O=c1[nH]cnc2c1c(-c1ccccc1)cn2-c1ccc(F)cc1`, the viability increase is -1.33% (inactive).
To `Cc1cccc(CC(=O)N2CCN=C2SCc2ccc([N+](=O)[O-])cc2)c1` belongs -3.9% (inactive); to `Clc1cccc(CN2COc3c(cc(Cl)c4cccnc34)C2)c1`, -5.22% (inactive); to `Cc1ccc(C)c(NS(=O)(=O)c2ccc(OCC(=O)NCc3cccnc3)cc2)c1`, -4.52% (inactive).
Regarding `CC(C)(C)N(Cc1ccccc1)C(=O)COC(=O)CCc1c[nH]c2ccccc12`, the viability increase is -1.32% (inactive).
As for `CC(O)c1nc2ccccc2n1Cc1ccc([N+](=O)[O-])cc1` (stereo not given), the viability increase is -1.44% (inactive).
For the compound `COC(=O)N/N=C/c1ccc(-c2ccc(Cl)c(Cl)c2)o1`, the viability increase is 9.18% (active).
The value for `Cc1ccc(C(=O)/C=C/Nc2ccc(S(=O)(=O)Nc3onc(C)c3C)cc2)cc1` was -1.44% (inactive); that for `Cc1ccc(C(=O)C(=S)N2CCOCC2)cc1` was -2% (inactive).
Regarding `CCC1(C)Cc2c(sc3[nH]c(=S)n(Cc4ccccc4)c(=O)c23)CO1` (stereo not given), the viability increase is -3.87% (inactive).
